Source: PubChem BioAssay
A selection: hits, their analogues and other compounds. The true share with any hit is near 12%.
JMJD2A Tudor inh = inhibitors of human JMJD2A Tudor domain | AlphaScreen JMJD2A-Tudor / H3K4me3 peptide binding | Potency, µM (highest dose often 114 µM), inactives show at the top dose activity change, negative = inhibition, most hits filed as inhibitors | hit rate 4.4% among 390,000 | AID 504339; also: % is scaled to controls: 0 for no effect and ±100 for the full control effect; nearly all actives have a fitted effect of over 50% in size
G9a inh = inhibitors of human histone lysine methyltransferase G9a; hit rate 8.8% among 350,000; Potency, µM (titrated, usually from 102 µM), for the others: top-dose activity, negative = inhibition, usual class: inhibitors; G9a H3K9 monomethylation, AlphaScreen, 2 h; also: % is scaled to controls: 0 for no effect and ±100 for the full control effect; nearly all actives have a fitted effect of over 75% in size
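Chemiluminescent proximity detection of H3K9 monomethylation, read after 10 min bead incubation in the dark. Reaction: 20 nM G9a, 500 nM biotin-H3K9 peptide, 20 uM SAM cofactor, 2 h, room temperature, following 15 min enzyme-compound preincubation.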
HP1b binding inh = blocks HP1-beta chromodomain binding to methylated histone tails | P83916 | hit rate 0.56% among 390,000 | Potency, µM (doses to about 114 µM), for inactives: at the top dose activity change, negative = inhibition, usual class: inhibitors | AID 540317 | AlphaScreen HP1-beta / biotin-H3K9me3 peptide binding; also: nearly all actives have a fitted effect of over 70% in size
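HP1-beta protein (50 nM final) preincubated 30 min at room temperature with biotinylated H3(1-18)K9me3 peptide (50 nM) in PBS pH 7.4, 0.01% Tween-20, then compound added for 30 min. AlphaScreen streptavidin donor/nickel chelate acceptor beads (10 ug/mL final), 30 min dark, luminescence read.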
Sfp inh = Sfp phosphopantetheinyl transferase inhibition. Biochemical Sfp PPTase activity, qHTS. Potency, µM, for inactives: largest response in the series, negative = inhibition, hits mostly inhibitors. hit rate 3.5% among 310,000;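 also: the enzyme is Sfp with the accession as filed and its product quenches rhodamine fluorescence; 0% = enzyme reaction without inhibitor and -100% = no enzyme wells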
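Step 1, compound plus 15 nM Sfp-PPTase, 15 min, room temperature. Step 2, add rhodamine-CoA (5 uM) and BHQ-2-YbbR (12.5 uM). Step 3, read 525/598 nm fluorescence at 0 and 30 min.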
BAZ2B inh = blocks human BAZ2B; hit rate 4.4% among 360,000; AlphaScreen BAZ2B-H3K14Ac peptide displacement; Potency, µM (highest dose often 114 µM), without a hit: top-dose activity change, negative = inhibition, most hits filed as inhibitors; Q9UIF8; also: % is scaled to controls: 0 for no effect and ±100 for the full control effect; nearly all actives have a fitted effect of over 60% in size
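BAZ2B 50 nM plus b-H3(5-23)K14Ac 50 nM, PBS pH 7.4/0.01% Tween-20, 30 min RT; compound added (max 110 uM), 30 min RT; streptavidin donor/Ni-chelate acceptor beads 10 ug/mL final, 20 min dark; AlphaScreen read.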
PLK1 PBD block = PLK1 (human) polo-box domain binding inhibition | Plk1 PBD binding of FITC phosphopeptide, fluorescence polarization | Potency, µM, inactives show max response, negative = inhibition, most hits filed as inhibitors | hit rate 2.8% among 360,000; also: series mostly up to about 57 µM; % is scaled to controls: 0 for no effect and ±100 for the full control effect; nearly all actives have a fitted effect of over 65% in size
* hit, by the source's call; ? = inconclusive; . = no result shown; [ ] = dose if it differs, or a comment. Calls follow the shape of the dose curve; as a rule, active = well fitted curve in the direction sought with a large enough effect; inconclusive = small, poorly fitted or top-dose-only effect, or another doubt; inactive = no such curve, though single readings can be large; an effect the other way counts as inactive or inconclusive. Potency is read from the fitted curve at half-maximal effect.

SMILES	JMJD2A Tudor inh	G9a inh	HP1b binding inh	Sfp inh	BAZ2B inh	PLK1 PBD block
COc1ccc(NC(=O)Nc2ccc([N+](=O)[O-])cc2)cn1	-25%	?	19%	-7%	?	-26%
COc1ccc(NS(=O)(=O)c2ccc(C(=O)N3CCN(c4ccc(F)cc4)CC3)cc2)cc1	-29%	.	22%	.	.	2%
COC(=O)c1ccc(NCc2c(O)ccc(O)c2Br)cc1Cl	3.5µM*	.	10µM*	.	.	?
O=C(NNS(=O)(=O)c1ccccc1)C1CCN(S(=O)(=O)c2ccc(Cl)cc2)CC1	13%	19%[59 µM]	31%	2%	7%	-1%
Cn1ccnc1C(=O)c1cc(SCC(=O)NCc2ccccc2)nc2ccccc12	-14%[11.4 µM]	?	-11%	40µM*	?	21µM*
Cc1nc2[nH]c(=S)[nH]c2cc1Br	45µM*	4µM*	4%	-12%	0%	?
CCn1c(C)c(C(C)=O)c(N2CCN(c3ccccc3)CC2)nc1=S	-4%	-39%[59 µM]	28%	56µM*	-25%	-13%
O=C(N/N=C/c1cccs1)c1cc(-c2ccc(Cl)s2)[nH]n1	?	50µM*	-5%	20%	?	-3%
COc1cc2nc(Nc3ccc(C)c(Cl)c3)nc(N)c2cc1OC	-35%	50µM*	-22%	45µM*	?	-15%
C=C1C2=CC(=O)OC(c3ccoc3)[C@]2(C)CCC1[C@]1(C)C=CC(=O)C(C)(C)C1CC(=O)OC (some centres undefined)	.	-30%[2.33 µM]	.	-9%	.	.
Cc1cc(OCC(=O)OC(C)C(=O)Nc2ccc(N3CCOCC3)cc2)ccc1Cl (centres undefined)	-19%	19%[2.33 µM]	21%	.	-3%	-9%
CCOC(=O)C1CCCN(C2CC(=O)N(c3ccc(C)c(C)c3)C2=O)C1 (centres undefined)	-10%	-43%[59 µM]	30%	8%	1%	-3%
C=CCNc1nc(C(=O)OCC(=O)Nc2cccc(SC)c2)cs1	?	56µM*	1%	.	79µM*	-6%
CC1CC(C)CN(CCCOc2ccccc2[N+](=O)[O-])C1 (centres undefined)	32µM*	14µM*	?	-68%	-30%	-11%
COc1cccc(CN2CCN(Cc3ccccc3C(F)(F)F)CC2)c1	28µM*	4.5µM*	20µM*	56µM*	25µM*	-6%
O=C(NCc1ccccc1)C(c1ccc(C(F)(F)F)cc1)n1c(=O)c(-c2cc3ccccc3[nH]2)nc2ccccc21 (centres undefined)	.	.	.	.	.	-7%
O=C(c1cccc(F)c1)N1CCC2(CC1)CN(c1ccccn1)C2	.	40%[12.7 µM]	.	-6%	.	.
COC(=O)C1(C(=O)OC)C[C@H](c2cccs2)N(Cc2ccccc2OC)[C@@H]1c1ccc(F)cc1	.	.	.	.	.	3%
c1ccc(N2CCN(Cc3ccsc3)CC2)nc1	3.2µM*	14µM*	?	-13%	79µM*	-2%
CCCCC(=O)O[C@]1(C(=O)CO)CCC2C3CCC4=CC(=O)CCC4(C)C3C(O)CC21C (some centres undefined)	.	-3%[12.7 µM]	.	17%	.	.
O=C(COC(=O)c1ncc(Cl)c(Cl)c1Cl)NCCc1ccccc1	-5%	-28%	29%	.	-5%	-8%
CCOC(=O)C1(C)C=C(Nc2ccc(O)cc2)C(=O)N1c1ccc(O)cc1 (centres undefined)	?	8.9µM*	-15%	50µM*	50µM*	-1%
Cc1nc(/C=[N+](\[O-])C(C)(C)/C=N/O)n(O)c1C	7.9µM*	?	24%	-21%	50µM*	-1%
O=C(c1ccc(-n2cnnn2)cc1)N1CCCCC1	5%	14%[59 µM]	33%	-9%	10%	-3%
CC1(C)CC[C@]2(C(=O)O[C@@H]3OC(CO)[C@@H](O)[C@H](O)[C@H]3O)CC[C@]3(C)C(=CCC4[C@@]5(C)CC[C@H](O[C@@H]6OC(C(=O)O)[C@@H](O)[C@H](O)[C@H]6O)C(C)(C)C5CC[C@]43C)[C@@H]2C1 (some centres undefined)	-7%	.	52%	.	.	-25%
SMILES	JMJD2A Tudor inh	G9a inh	HP1b binding inh	Sfp inh	BAZ2B inh	PLK1 PBD block
NC(=O)c1ncc(C(F)(F)F)cc1Oc1ccc(C(F)(F)F)cc1	-4%	-27%[12.7 µM]	31%	3%	14%	-9%
COc1cc(/C=C2/C(=N)N3OC(C)=CC3=NC2=O)ccc1OC(=O)c1ccco1	-12%	-35%	4%	-1%	-5%	-5%
C[C@H](CO)N1C[C@H](C)[C@H](CN(C)S(=O)(=O)c2cccs2)OCc2cnnn2CCCC1=O	.	.	.	.	.	-1%
COc1ccc(CN2C(=O)c3cccnc3C2Nc2ccc(C)cc2)cc1 (centres undefined)	-11%[57.1 µM]	-31%[59 µM]	-19%	-5%	?	?
S=c1[nH]nc(Cc2cccs2)n1-c1ccccc1	7.9µM*	10%[0.501 µM]	32%	8%	-32%	-11%
Cc1ccc(C(=O)c2cn(Cc3ccccc3C)c3nc(C)ccc3c2=O)cc1	-14%	-28%[59 µM]	29%	.	-3%	.
CNC(=O)CN1C(=O)c2cccc3cccc1c23	3%	12%[12.7 µM]	24%	-3%	11%	5%
COc1ccc(CNC(=O)CN2C(=O)COc3ccc(S(=O)(=O)N4CCCCCC4)cc32)cc1	-1%	6%[59 µM]	36%	.	-13%	.
COCCN1CC(C(=O)NCc2ncccc2C)CCC1=O (centres undefined)	-11%	54%	5%	-7%	-3%	-2%
COc1cccc(NC(=O)/C(C#N)=C/c2c(C)n(Cc3ccccc3)c3ccccc23)c1	-25%	0%[59 µM]	20%	.	-15%	.
CC(C)CN1C(=O)NC(NC(=O)c2cccs2)(C(F)(F)F)C1=O (centres undefined)	-1%	2%[59 µM]	29%	14%	-1%	-4%
CC(C)n1cnc2cc(NCc3nc4ccccc4n3C)ccc21	?	45µM*	10%	-3%	?	0%
Nc1c(C(=O)c2ccccc2)sc2nsc(SCCN3CCOCC3)c12	-19%	.	54%	50µM*	-16%	3%
CCCCn1c(N)c(N(CC)C(=O)CSCC(=O)Nc2ccc(OC)cc2)c(=O)[nH]c1=O	4%	50µM*	24%	.	12%	-12%
CCCCn1c(SCC(=O)NCc2ccc(C)cc2)nc2c(sc3ccccc32)c1=O	?	-1%[59 µM]	29%	.	5%	.
CC1(C)Cc2[nH]c(=O)c(C#N)cc2CS1	2%	32µM*	25%	9%	8%	-2%
O=C(NCc1ccccc1)c1ccc2c(=O)n(CCCN3CCCC3=O)c(=S)[nH]c2c1	-17%	45µM*	32%	1%	-11%	-5%
COC(=O)C(C(=O)OC)[C@@H]1c2ccccc2[C@H]2C(=C[C@@H](C)[C@H]3C(=O)N(c4ccccc4)C(=O)[C@H]32)N1C(=O)OC	.	.	.	-3%	.	.
CCOC(=O)c1sc(N)c(C(=O)OC)c1C	-1%	5%	24%	-4%	-27%	-7%
C=CCn1c(-c2cccc(OC)c2OC)n[nH]c1=S	7.9µM*	20µM*	31%	15%	-29%	-1%
O=C(COc1ccc(F)cc1)Nc1cc(S(=O)(=O)N2CCCCC2)ccc1N1CCCCC1	?	2µM*	-5%	.	?	5%
CCC/C=C1/CCCOC(C(=O)NCc2ccccn2)(C(F)(F)F)C1 (centres undefined)	4%	.	34%	11%	.	-10%
O=C(c1ccc([N+](=O)[O-])cc1)N(Cc1cccs1)C1CCS(=O)(=O)C1 (centres undefined)	-2%	.	11%	9%	-2%	-13%
